Data from PubChem BioAssay (NCI).
Values joined by “and” are separate entries in the source; they are usually repeats but may differ in a detail not shown here. Equal values may be shown once. Compounds without any hit were thinned out: in the full panel of roughly 79,000, 15% have a hit. A structure can be active in one record and inactive in another. Active and inactive are the calls of the source. No stated cut-off is given here; in the data, active means growth inhibition above about 70%; inactive means the rest.

Columns and labels:
[1] = NCI Yeast Anticancer Drug Screen. Data for the rad50 strain (AID 155);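 further: 0% = growth of vehicle-only cultures of the same strain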; conditions: S. cerevisiae rad50 strain growth inhibition, stronger effect = higher value
Outline: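 Readout: growth inhibition relative to vehicle-treated cultures. Compound exposure was carried out in a genetically defined yeast strain deficient in DNA damage repair.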

[2] = NCI Yeast Anticancer Drug Screen. Data for the mec2-1 strain (AID 157); conditions: S. cerevisiae mec2-1 strain, stronger effect = higher value
Outline: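 Compounds were applied to mec2-1 yeast cells. Their growth was then compared with that of vehicle-treated cultures to give growth inhibition.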

[3] = NCI Yeast Anticancer Drug Screen. Data for the sgs1 mgt1 strain (AID 161);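 further: 0% = growth of cultures given vehicle only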; conditions: S. cerevisiae sgs1 mgt1 strain, stronger effect = higher value
Outline: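 This yeast growth screen uses a strain with defined DNA-repair lesions; compound-treated growth is compared with vehicle-treated growth.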

[4] = NCI Yeast Anticancer Drug Screen. Data for the cln2 rad14 strain (AID 165);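 further: 0% = growth equal to vehicle treated cultures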; conditions: S. cerevisiae cln2 rad14 strain, stronger effect = higher value
Outline: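 Strain: cln2 rad14 yeast, altered in cell cycle control and DNA damage repair. Read-out: growth inhibition vs vehicle.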

[5] = NCI Yeast Anticancer Drug Screen. Data for the bub3 strain (AID 167); conditions: S. cerevisiae bub3 mutant strain, stronger effect = higher value
Outline: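 Readout: yeast growth inhibition, expressed relative to vehicle-only wells. The test organism is a mutant strain from a panel with lesions in DNA repair or checkpoint genes.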

[6] = NCI Yeast Anticancer Drug Screen. Data for the mlh1 rad18 strain (AID 175); conditions: S. cerevisiae mlh1 rad18 strain growth inhibition, stronger effect = higher value
Outline: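 A repair-deficient yeast strain is exposed to test compound, and growth is scored relative to vehicle-treated controls.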

[7] = at 5.0 µM (retest, dose inferred, filed as 0.5)
[8] = at 50.0 µM (retest, dose inferred, filed as 5.0)

| Structure (SMILES) | growth inhibition [1, 7] | growth inhibition [1, 8] | growth inhibition ([1]; at 50.0 µM) | growth inhibition [2, 7] | growth inhibition [2, 8] | growth inhibition ([2]; at 50.0 µM) | growth inhibition [3, 7] | growth inhibition [3, 8] | growth inhibition ([3]; at 50.0 µM) | growth inhibition [4, 7] | growth inhibition [4, 8] | growth inhibition ([4]; at 50.0 µM) | growth inhibition [5, 7] | growth inhibition [5, 8] | growth inhibition ([5]; at 50.0 µM) | growth inhibition [6, 7] | growth inhibition [6, 8] | growth inhibition ([6]; at 50.0 µM) |
| --- | --- | --- | --- | --- | --- | --- | --- | --- | --- | --- | --- | --- | --- | --- | --- | --- | --- | --- |
| Cn1c(=O)c2[nH]cnc2n(C)c1=O.[CH2-]C(Cc1cccc2cc(C(=O)O)c(=O)oc12)OC.[Hg+2].[OH-] (stereo not drawn) | 1% (inactive) | 6% (inactive) | 46% (inactive) | -3% (inactive) | 14% (inactive) | 96.7% (active) | -6% (inactive) | 21% (inactive) | 93.5% (active) | 25% (inactive) | -29% (inactive) | 93.2% (active) | -20% (inactive) | -16% (inactive) | 96.8% (active) | -7% (inactive) | 17% (inactive) | 98.3% (active) |
| CCN(CC)C1CC(O[C@H]2C[C@](O)(C(=O)CO)Cc3c(O)c4c(c(O)c32)C(=O)c2c(OC)cccc2C4=O)OC(C)C1O (stereo partly drawn) | 98% (active) | 98% (active) | 99.2% (active) | 99% (active) | 99% (active) | 99.3% (active) | 99% (active) | 99% (active) | 99.5% (active) | 97% (active) | 98% (active) | 98.8% (active) | 98% (active) | 99% (active) | 99% (active) | 98% (active) | 96% (active) | 99.3% (active) |
| ClCc1nc2ccccc2[nH]1 | 10% (inactive) | 88% (active) | 88.7% (active) | 4% (inactive) | 45% (inactive) | 20.5% (inactive) | 18% (inactive) | 83% (active) | 83.5% (active) | -1% (inactive) | 77% (active) | 60% (inactive) | -9% (inactive) | 1% (inactive) | -31.9% (inactive) | 14% (inactive) | 82% (active) | 74.7% (active) |
| CC(=O)[O][Hg][c]1c(C)c(C)c(C)c(C)c1C | 98% (active) | 97% (active) | 87.5% (active) | 98% (active) | 97% (active) | 90.1% (active) | 99% (active) | 98% (active) | 90.7% (active) | 98% (active) | 98% (active) | 89.8% (active) | 98% (active) | 97% (active) | 88.5% (active) | 98% (active) | 96% (active) | – |
| CC1=C2C(=O)[C@H]3[C@@H](CC=C4C[C@@H](O)CC[C@@]43C)[C@@H]2CC[C@]12O[C@@H]1C[C@H](C)CN[C@H]1[C@H]2C | 8% (inactive) and 2% (inactive) | 85% (active) and 81% (active) | 90.5% (active) and 85.8% (active) | 18% (inactive) and 3% (inactive) | 96% (active) and 83% (active) | 96.7% (active) and 90.8% (active) | 11% (inactive) and 5% (inactive) | 84% (active) and 91% (active) | 97% (active) and 87% (active) | -27% (inactive) and -9% (inactive) | 87% (active) and 60% (inactive) | 84.2% (active) and 81% (active) | 22% (inactive) and 17% (inactive) | 91% (active) and 90% (active) | 97.5% (active) and 88.5% (active) | 10% (inactive) and 5% (inactive) | 95% (active) and 89% (active) | 90.7% (active) and 87.4% (active) |
| CCC(C)N1CN(c2ccccc2)C2(CCN(CC3COc4ccccc4O3)CC2)C1=O (stereo not drawn) | 1% (inactive) | -7% (inactive) | -5.3% (inactive) | -5% (inactive) | 1% (inactive) | 4.4% (inactive) | 18% (inactive) | 9% (inactive) | 18.2% (inactive) | 11% (inactive) | 13% (inactive) | 8.65% (inactive) | 9% (inactive) | 32% (inactive) | 66.7% (inactive) | -26% (inactive) | 6% (inactive) | 12.6% (inactive) |
| O=C(O)CCCC1CCCCC1 | 0% (inactive) | 39% (inactive) | 55.1% (inactive) and 57% (inactive) | -2% (inactive) | 21% (inactive) | 37.4% (inactive) and 12.7% (inactive) | 4% (inactive) | 43% (inactive) | 43% (inactive) and 44.3% (inactive) | 4% (inactive) | 27% (inactive) | 38.4% (inactive) and 46.7% (inactive) | -1% (inactive) | 52% (inactive) | 30.5% (inactive) and 62.9% (inactive) | 2% (inactive) | 51% (inactive) | 8.95% (inactive) and 79.8% (active) |
| CCN(CC)CC.CCOc1ccc(NC(=O)N=C=[N-])cc1.[CH-]1CCCCC1.[CH-]1CCCCC1.[CH-]1CCCCC1.[Cl-].[Sn+4] | 99% (active) | 99% (active) | 87.2% (active) | 100% (active) | 99% (active) | 88.4% (active) | 99% (active) | 99% (active) | 90.2% (active) | 99% (active) | 99% (active) | 89.5% (active) | 99% (active) | 99% (active) | 89.2% (active) | 99% (active) | 99% (active) | – |
| C=C(CC(=O)O)C(=O)O (tested in a mixture with another compound) | -1% (inactive) | 0% (inactive) | -3.6% (inactive) and 99.4% (active) | 8% (inactive) | 0% (inactive) | 28% (inactive) and 99.5% (active) | -1% (inactive) | -1% (inactive) | -21.9% (inactive) and 98.8% (active) | 0% (inactive) | -2% (inactive) | 39% (inactive) and 99.6% (active) | -3% (inactive) | -4% (inactive) | -3.25% (inactive) and 99% (active) | 0% (inactive) | -1% (inactive) | 18.6% (inactive) and 99.2% (active) |
| CCC(C)c1cc([N+](=O)[O-])cc([N+](=O)[O-])c1O (stereo not drawn) | -137% (inactive) | 39% (inactive) | 79% (active) | -31% (inactive) | 24% (inactive) | 66.2% (inactive) | -50% (inactive) | 60% (inactive) | 86% (active) | -9% (inactive) | 44% (inactive) | 69.9% (inactive) | -58% (inactive) | 19% (inactive) | 80.1% (active) | -123% (inactive) | 40% (inactive) | 85.5% (active) |
| COc1ccc2c3c(c4cc(OC)c(OC)cc4c2c1)C[C@H]1CCCCN1C3 | 99% (active) | 99% (active) | 92.6% (active) | 99% (active) | 100% (active) | 94.2% (active) | 99% (active) | 99% (active) | 93.8% (active) | 99% (active) | 99% (active) | 92.5% (active) | 99% (active) | 99% (active) | 93.2% (active) | 99% (active) | 99% (active) | 93% (active) |
| CCOP(=S)(OCC)SC(O)(C(F)F)C(F)F | 5% (inactive) | 34% (inactive) | 28.8% (inactive) | -3% (inactive) | 54% (inactive) | 22.9% (inactive) | 3% (inactive) | 62% (inactive) | 42% (inactive) | -3% (inactive) | 32% (inactive) | 22.4% (inactive) | -2% (inactive) | 69% (inactive) | 39.4% (inactive) | 0% (inactive) | 78% (active) | 30.7% (inactive) |
| O=[C-]CCCCCC[C-]=O.[C-]#[O+].[C-]#[O+].[C-]#[O+].[C-]#[O+].[Fe+6].[Fe+6].[c-]1[c-][c-][cH-][c-]1.[c-]1[c-][c-][cH-][c-]1 | 9% (inactive) | 97% (active) | 97.9% (active) | 13% (inactive) | 97% (active) | 98.5% (active) | 1% (inactive) | 98% (active) | 96.8% (active) | 1% (inactive) | 97% (active) | 97.8% (active) | -4% (inactive) | 97% (active) | 99% (active) | 5% (inactive) | 98% (active) | 93.1% (active) |
| [Ni+2].[SH2+]C([SH2+])=Nc1ccccc1.[SH2+]C([SH2+])=Nc1ccccc1.c1ccc(C[P+](c2ccccc2)(c2ccccc2)c2ccccc2)cc1 | 14% (inactive) | 91% (active) | 97.9% (active) | 26% (inactive) | 88% (active) | 98% (active) | 21% (inactive) | 91% (active) | 97.8% (active) | -6% (inactive) | 87% (active) | 90.8% (active) | 8% (inactive) | 85% (active) | 95.3% (active) | 40% (inactive) | 98% (active) | 98.5% (active) |
| CN(C)c1ccc(C2N(Cc3ccc(N(CCCl)CCCl)cc3Cl)CCCN2Cc2ccc(N(CCCl)CCCl)cc2Cl)cc1 | 1% (inactive) | 97% (active) | 93.5% (active) | -12% (inactive) | 98% (active) | 90.9% (active) | 1% (inactive) | 98% (active) | 99% (active) | 1% (inactive) | 97% (active) | 15.8% (inactive) | -1% (inactive) | 97% (active) | 93.8% (active) | 6% (inactive) | 98% (active) | 95.2% (active) |
